{
  "source": "PubChem BioAssay",
  "data": [
    {"assay": "Plasmodium falciparum growth inhibition, primary screen, strain 3D7, DAPI fluorescence, 100 nL (AID 1184);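 further: parasites grown inside human red blood cells in medium with human serum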", "details": "P. falciparum 3D7 growth, 3 d, higher = more signal", "values": [
      {"smiles": "C=CCC(OC(C)=O)[C@@H]1[C@@H](N(Cc2ccc(-c3ccccc3)cc2)C(=O)c2ccc(C)cc2)c2cc(OCCCO)ccc2N1C(=O)c1ccc2ccccc2c1", "note": "(stereo partly drawn)", "z-score": -1.26},
      {"smiles": "C#CCN(C/C=C/c1ccccc1)[C@H](CO[Si](C)(C)C(C)(C)C)c1ccccc1", "z-score": -0.775},
      {"smiles": "CC(C)C[C@@H]1NC(=O)[C@H]2C[C@@H](C(=O)NCCCCCCNC(=O)CS)[C@@H](c3ccc(O)cc3)N2C1=O", "z-score": 0.214},
      {"smiles": "COCCOC(=O)N1C(=O)[C@@]2(c3cc(C#CC4(O)CCCCCC4)ccc31)[C@H](C(=O)N1CCc3cc(OC)c(OC)cc3C1)[C@H]1C(=O)O[C@H](c3ccccc3)[C@H](c3ccccc3)N1[C@@H]2c1ccc(O)cc1", "z-score": -1.72},
      {"smiles": "CCOC(=O)C1=C(C(=O)OCC)N(S(=O)(=O)CC[Si](C)(C)C)[C@H](c2ccccc2)CC1", "z-score": -1.81},
      {"smiles": "COc1ccccc1CN1C(=O)c2ccccc2[C@](Cc2ccccc2I)(C(=O)NCCCN(C)C)[C@@H]1c1ccc(CO)cc1", "z-score": -2.36},
      {"smiles": "[N-]=[N+]=NCc1ccccc1C[C@]1(C(=O)N2CCCCC2)N=C(c2ccc(OCCCO)cc2)O[C@H]1c1ccccc1", "z-score": -2.34},
      {"smiles": "C=CCC(OC(C)=O)[C@@H]1[C@@H](N(Cc2ccc(-c3ccccc3)cc2)C(=O)c2ccc(-c3ccccc3)cc2)c2cc(OCCCO)ccc2N1C(=O)c1ccc2ccccc2n1", "note": "(stereo partly drawn)", "z-score": -0.273}
    ]}
  ]
}
